# Laboratory results from PubChem BioAssay.
# “And” between values parts separate entries of the source, which are not always exact repeats. Identical values can stand only once. Results filed as inconclusive are left out. The source made the active and inactive calls. Rule as the data show it, unless noted: active = inhibition above about 80%; inactive = the rest.
# Tests used:
# [1] = growth inhibition of DIPG glioma cells, dose response, cell-based, SU-DIPG-XVII, MIPE5.0, CellTiter-Glo, qHTS (AID 1347060; cut-off not given, nearly all actives have AC50 up to about 26 µM); details: SU-DIPG-XVII viability, CellTiter-Glo ATP luminescence
# [2] = viability loss in pontine glioma line – cell-based, SU-DIPG-XXV, MIPE5.0, CellTiter-Glo, qHTS, dose response (AID 1347065; cut-off not given, nearly all actives have AC50 up to about 26 µM;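 also: cells exposed to compound for 48 hours before ATP readout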); details: CellTiter-Glo ATP luminescence
# [3] = JHH-DIPG-1 glioma cell viability, MIPE5.0 library, CellTiter-Glo luminescence, qHTS (AID 1347067; cut-off not given, nearly all actives have AC50 up to about 26 µM;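 also: cells exposed to compound for 48 hours before readout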); details: JHH-DIPG-1 glioma viability, CellTiter-Glo ATP luminescence
# [4] = SU-DIPG-XXV glioma cell viability, MIPE5.0 library, qHTS (AID 1347068; cut-off not given, nearly all actives have IC50 up to about 30 µM)
# [5] = LFS_MB_P medulloblastoma growth inhibition, cell-based, chromothripsis tumors, cisplatin or BGB combos (AID 1671449); details: LFS_MB_P medulloblastoma cells;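 also: cells exposed for 96 hours; 0% = vehicle DMSO and 100% = killing by high DMSO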
# [6] = HDN33 neuroblastoma growth inhibition, cell-based, chromothripsis tumors, cisplatin or BGB combos (AID 1671450); details: HDN33 neuroblastoma cells, stronger effect = higher value;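 also: cells exposed to compound for four days; 0% = vehicle DMSO and 100% = cell killing by high DMSO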
# [7] = ICB984 medulloblastoma cell growth inhibition, synergistic combos for chromothripsis tumors, cisplatin or BGB combos (AID 1671451; call rule not given here;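 also: cells exposed for 96 hours before readout; 0% = vehicle DMSO and 100% = killing by high DMSO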); details: ICB984 medulloblastoma cells, drug combinations, stronger effect = higher value
# [8] = LFS_MB_1R medulloblastoma cell growth inhibition, synergistic combos for chromothripsis tumors, cisplatin or BGB combos (AID 1671452); details: LFS_MB_1R medulloblastoma cells, stronger effect = higher value;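 also: cells exposed for 96 hours before readout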
# [9] = HTB85 osteosarcoma cell growth inhibition, synergistic combos for chromothripsis tumors, BGB or cisplatin IC20 combos (AID 1671453); details: HTB85 osteosarcoma cells, drug combinations, stronger effect = higher value;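 also: cells exposed for 96 hours before readout; 0% = vehicle DMSO and 100% = high DMSO killing control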
# [10] = CRL2098 osteosarcoma cell growth inhibition, synergistic combos for chromothripsis tumors, BGB or cisplatin IC20 combos (AID 1671454); details: CRL2098 osteosarcoma cells, drug combinations, stronger effect = higher value;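 also: cells exposed for 96 h before readout; 0% = vehicle DMSO and 100% = killing by high DMSO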
# [11] = HD-MB03 medulloblastoma cell growth inhibition, synergistic combos for chromothripsis tumors, BGB or cisplatin IC20 combos (AID 1671455; in the data active = inhibition above about 83%;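 also: 0% = vehicle DMSO and 100% = high DMSO as cytotoxic control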); details: HD-MB03 medulloblastoma cells, stronger effect = higher value
# [12] = UWB1.289 ovarian carcinoma cell growth inhibition, synergistic combos for chromothripsis tumors, BGB or cisplatin combos (AID 1671456); details: UWB1.289 ovarian carcinoma cells, stronger effect = higher value;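 also: cells exposed to compound for four days; 0% = vehicle DMSO and 100% = killing by high DMSO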
# [13] = LFS_MB_2R medulloblastoma cell growth inhibition, synergistic combos for chromothripsis tumors, cisplatin combos (AID 1671457); details: LFS_MB_2R medulloblastoma cells, stronger effect = higher value;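 also: cells exposed to compound for four days before readout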
# [14] = MDA-MB-436 breast carcinoma cell growth inhibition, synergistic combos for chromothripsis tumors, BGB or cisplatin combos (AID 1671458; call rule not given here;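 also: cells exposed for 96 hours; 0% = vehicle DMSO and 100% = killing by high DMSO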); details: MDA-MB-436 breast carcinoma growth inhibition, drug combinations, stronger effect = higher value
# [15] = UWB1.289_BRCA1 ovarian cancer growth, cell-based, BGB or cisplatin combinations (AID 1671459); details: UWB1.289 BRCA1 ovarian carcinoma, drug combinations, stronger effect = higher value
# [16] = human astrocyte viability loss, single and combined drugs, cytotoxicity control for chromothriptic childhood tumor combination screen, cell-based, BGB or cisplatin IC20 combos (AID 1671460); details: Human astrocytes, drug combinations, stronger effect = higher value;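 also: cells exposed to compounds for 96 hours before viability readout; 0% = vehicle and 100% = killing control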
# [17] = growth inhibition of BT084 medulloblastoma cells, cell-based, ICGC_MB145, cisplatin and BGB IC40 combos (AID 1671461); details: drug combinations, stronger effect = higher value;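 also: cells exposed to drugs for 96 hours; 0% = vehicle DMSO and 100% = high DMSO full killing control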
# [18] = growth inhibition of RCMB18 medulloblastoma cells, cell-based, cisplatin and BGB IC40 combos (AID 1671462); details: stronger effect = higher value;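 also: cells exposed to compound for four days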
# [19] = growth inhibition of CRL1545 osteosarcoma cells, cell-based, cisplatin and BGB IC20 combos (AID 1671464); details: stronger effect = higher value;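 also: cells exposed to compound for 96 hours before readout; 0% = vehicle DMSO and 100% = high DMSO killing control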
# [20] = measured here: combination with BGB IC40, at 0.05 µM
# [21] = measured here: with BGB IC20 combination, at 0.5 µM
# [22] = measured here: with cisplatin IC20 combination, at 0.5 µM
# [23] = measured here: combination with cisplatin, at 0.5 µM
# [24] = measured here: combination with cisplatin, at 5 µM
structure (smiles),measurement,setting,value
CO[C@H]1O[C@@H]2O[C@@]3(C)CC[C@H]4[C@H](C)CC[C@@H]([C@H]1C)[C@@]24OO3,outcome,[1],inactive
same,outcome,[2],inactive
same,outcome,[3],inactive
same,outcome,[4],inactive
CO[C@H]1C=CO[C@@]2(C)Oc3c(C)c(O)c4c(O)c(c5c(nc6cc(C)ccn65)c4c3C2=O)NC(=O)C(C)=CC=C[C@H](C)[C@H](O)[C@@H](C)[C@@H](O)[C@@H](C)[C@H](OC(C)=O)[C@@H]1C,inhibition,"[5]; at 0.5 µM, stronger effect = higher value",-25.7% (inactive) and 0.03% (inactive)
same,inhibition,"[5]; measured here: combination with BGB IC20, at 0.005 µM",-21% and -12.6%
same,inhibition,"[5]; measured here: combination with BGB IC40, at 0.005 µM",-15.4% and -21%
same,inhibition,[5]; [20],-19.4% and -36.7%
same,inhibition,"[5]; measured here: combination with cisplatin, at 0.5 µM, stronger effect = higher value",-19.3% and -0.506%
same,inhibition,"[5]; measured here: combination with cisplatin, at 5 µM, stronger effect = higher value",-24.8% and 7.24%
same,inhibition,"[6]; BGB combo, at 5 µM",-5.62% and -13.7%
same,inhibition,[6]; at 0.5 µM,-1.69% (inactive) and -3.15% (inactive)
same,inhibition,"[6]; cisplatin combo, at 5 µM",-20.9% and -12.7%
same,inhibition,[6]; [21],24.2% and -1.36%
same,inhibition,[6]; [22],-2.79% and 1.82%
same,inhibition,"[6]; single agent, at 5 µM",-32.3% and -1.92%
same,inhibition,"[7]; BGB IC20 combo, at 0.005 µM",0.503% and -4.57%
same,inhibition,"[7]; BGB IC40 combo, at 0.005 µM",18.5% and -33.7%
same,inhibition,"[7]; BGB IC40 combo, at 0.05 µM",-2.72% and 6.47%
same,inhibition,[7]; at 0.5 µM,-25.8% (inactive) and -13.5% (inactive)
same,inhibition,"[7]; cisplatin combo, at 0.05 µM",-2.72% and 3.11%
same,inhibition,"[7]; cisplatin combo, at 0.5 µM",-37.2% and -4.35%
same,inhibition,"[7]; cisplatin combo, at 5 µM",-14.1% and -11.2%
same,inhibition,"[7]; measured here: 5 uM single agent, at 5 µM",-18.1% and 0.267%
same,inhibition,[8]; at 0.5 µM,17.8% (inactive) and -17.4% (inactive)
same,inhibition,[8]; [20],-4.04% and -14.4%
same,inhibition,[8]; [23],-10.1% and -31.8%
same,inhibition,[8]; [24],-6.72% and -38.3%
same,inhibition,[9]; at 0.5 µM,-5.41% (inactive) and -9.58% (inactive)
same,inhibition,"[9]; measured here: with BGB IC20, at 0.5 µM",-40.5% and -14.9%
same,inhibition,"[9]; measured here: with BGB IC20, at 5 µM",-22.4% and -7.39%
same,inhibition,"[9]; measured here: with cisplatin IC20, at 0.5 µM",16.5% and -6.9%
same,inhibition,"[9]; measured here: with cisplatin IC20, at 5 µM",10.3% and 21%
same,inhibition,"[9]; single agent, at 5 µM",-1.97% and 12.2%
same,inhibition,[10]; at 0.5 µM,-18.8% (inactive) and -34.3% (inactive)
same,inhibition,"[10]; measured here: combination with BGB at IC20, at 0.5 µM",-28.7% and -29%
same,inhibition,"[10]; measured here: combination with cisplatin at IC20, at 0.5 µM",-10.1% and -43.6%
same,inhibition,[11]; at 0.5 µM,-6.38% (inactive) and 5.86% (inactive)
same,inhibition,"[11]; measured here: combo with BGB at IC20, at 0.5 µM",-2.33% and 1.22%
same,inhibition,"[11]; measured here: combo with cisplatin at IC20, at 0.5 µM",-9.26% and 19.1%
same,inhibition,[12]; at 0.5 µM,4.48% (inactive) and 6.54% (inactive)
same,inhibition,"[12]; measured here: inhibition with BGB combination, at 0.05 µM",-18.6% and -11.7%
same,inhibition,"[12]; measured here: inhibition with cisplatin combination, at 0.05 µM",-10.6% and 10.3%
same,inhibition,[13]; at 0.5 µM,-17.5% (inactive) and -15.1% (inactive)
same,inhibition,[13]; [23],-7.91% and -17.1%
same,inhibition,[13]; [24],-18% and -13.3%
same,inhibition,[14]; at 0.5 µM,-11.8% (inactive) and -3.37% (inactive)
same,inhibition,"[14]; measured here: BGB combination, at 0.5 µM",-0.535% and -8.79%
same,inhibition,"[14]; measured here: BGB combination, at 5 µM",-3.41% and -15.2%
same,inhibition,"[14]; measured here: cisplatin combination, at 0.5 µM",-30.7% and -0.606%
same,inhibition,"[14]; measured here: cisplatin combination, at 5 µM",-23.7% and -8.55%
same,inhibition,"[15]; BGB combination, concentration series, at 5 µM",3.57% and 12%
same,inhibition,[15]; at 0.5 µM,6.89% (inactive) and 6.14% (inactive)
same,inhibition,"[15]; cisplatin combination, concentration series, at 5 µM",5.53% and -6.86%
same,inhibition,[16]; at 0.5 µM,-8.79% (inactive) and -10.8% (inactive)
same,inhibition,"[16]; measured here: combo with BGB IC20, at 0.5 µM",-1.97% and -5.46%
same,inhibition,"[16]; measured here: combo with cisplatin IC20, at 0.5 µM",-27% and -10.4%
same,inhibition,[17]; at 0.5 µM,-17.7% (inactive) and -11.5% (inactive)
same,inhibition,"[17]; cisplatin combination, at 0.5 µM",-34% and -17.3%
same,inhibition,"[17]; cisplatin combination, at 5 µM",-37% and 5.08%
same,inhibition,"[17]; measured here: BGB IC40 combination 0.05 uM, at 0.05 µM",-7.06% and 28.8%
same,inhibition,"[17]; single agent, at 5 µM",-13.3% and -9.78%
same,inhibition,[18]; at 0.5 µM,-1.81% (inactive) and -2.64% (inactive)
same,inhibition,"[18]; cisplatin combo, at 5 µM",-11.2% and 11.2%
same,inhibition,"[18]; measured here: BGB IC40 combination, at 0.05 µM",12.8% and 1.86%
same,inhibition,[18]; [23],-36.9% and 15.4%
same,inhibition,"[18]; single agent, at 5 µM",-12% and -2.61%
same,inhibition,[19]; at 0.5 µM,8.59% (inactive) and -15.2% (inactive)
same,inhibition,[19]; [21],-1.52% and -4.42%
same,inhibition,[19]; [22],13.6% and -22.6%
same,inhibition,"[19]; single agent, at 0.05 µM",15.1% and 18%
same,inhibition,"[19]; single agent, at 5 µM",-31.6% and 28.6%
CCCCC[C@H](O)/C=C/[C@H]1[C@H](O)CC(=O)[C@@H]1CCCCCCC(=O)O,outcome,[1],inactive
same,outcome,[2],inactive
same,outcome,[3],inactive
same,outcome,[4],inactive
CN1CCN2c3ncccc3Cc3ccccc3C2C1 (stereo not given),outcome,[1],inactive
same,outcome,[2],inactive
same,outcome,[3],inactive
same,outcome,[4],inactive
